Results taken from PubChem BioAssay AID1159580 (chemical genetic matrix, 2015).
Several values for one entry are separate records, joined by “and”; a condition that tells them apart may be missing. Identical values can stand only once. Out of some 5,500 compounds screened, about 2,000 (36%) were called active. Not shown: some 18% with an inconclusive outcome. No stated cut-off is given here; in the data, active means normalized growth mostly below about 0.91 (no sharp cut-off); inconclusive means no clear call, values can overlap the other calls; inactive means mostly above about 0.92. The list shows a part of the results.

Experiment: chemical genetic growth profiling, strain panel (AID 1159580);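 further: tested at 20 µM; growth read once vehicle control cultures reached saturation at 30 °C; 1 = growth at the plate median or of vehicle wells; lower values mean less growth of the strain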
Conditions: growth OD

Measured: normalized growth

CN1CCN(CC(=O)N2c3ccccc3C(=O)Nc3cccnc32)CC1
inactive: S. cerevisiae deletion strains, locus YJR075W, strain HOC1, active compounds read low 1.01 and 0.992 | S. cerevisiae deletion strains, locus YKL009W, strain mrt4, active compounds read low 0.998 | S. cerevisiae deletion strains, locus YKL068W, active compounds read low 1 | S. cerevisiae deletion strains, locus YKL085W, strain MDH1 (second series), active compounds read low 1.02 | S. cerevisiae deletion strains, locus YKL085W, strain MDH1, active compounds read low 1.02 | S. cerevisiae deletion strains, locus YKL160W, strain elf1, active compounds read low 1.01 | S. cerevisiae deletion strains, locus YKL190W, strain CNB1, active compounds read low 1.01 | S. cerevisiae deletion strains, locus YKR001C, strain vps1, active compounds read low 1.01 | S. cerevisiae deletion strains, locus YKR026C, strain gcn3, active compounds read low 1.01 | S. cerevisiae deletion strains, locus YKR091W, strain srl3, active compounds read low 1 | S. cerevisiae deletion strains, locus YLL001W, strain dnm1, active compounds read low 1.01 | S. cerevisiae deletion strains, locus YLL026W, active compounds read low 1.02 | S. cerevisiae deletion strains, locus YLL041C, strain sdh2, active compounds read low 1.01 | S. cerevisiae deletion strains, locus YLR027C, strain aat2, active compounds read low 1 | S. cerevisiae deletion strains, locus YLR039C, strain RIC1, active compounds read low 1.04 | S. cerevisiae deletion strains, locus YLR058C, strain SHM2, active compounds read low 1.02 | S. cerevisiae deletion strains, locus YLR102C, strain apc9, active compounds read low 1.02 | S. cerevisiae deletion strains, locus YLR113W, strain HOG1, active compounds read low 0.989 | S. cerevisiae deletion strains, locus YLR221C, strain rsa3, active compounds read low 1.01 | S. cerevisiae deletion strains, locus YLR258W, strain gsy2, active compounds read low 1.02 | S. cerevisiae deletion strains, locus YLR262C, strain YPT6 (second series), active compounds read low 0.992 | S. cerevisiae deletion strains, locus YLR262C, strain YPT6, active compounds read low 1.04 | S. cerevisiae deletion strains, locus YLR268W, strain sec22, active compounds read low 1.03 | S. cerevisiae deletion strains, locus YLR320W, strain mms22, active compounds read low 1.02 | S. cerevisiae deletion strains, locus YLR330W, strain CHS5, active compounds read low 1.01 | S. cerevisiae deletion strains, locus YLR342W, strain FKS1 (second series), active compounds read low 1.05 | S. cerevisiae deletion strains, locus YLR342W, strain FKS1, active compounds read low 1.01 | S. cerevisiae deletion strains, locus YLR357W, strain rsc2, active compounds read low 1.05 | S. cerevisiae deletion strains, locus YLR370C, strain arc18, active compounds read low 1.03 | S. cerevisiae deletion strains, locus YLR371W, strain rom2, active compounds read low 1.03 | S. cerevisiae deletion strains, locus YLR384C, strain iki3, active compounds read low 1.02 | S. cerevisiae deletion strains, locus YLR418C, strain cdc73, active compounds read low 1.05 | S. cerevisiae deletion strains, locus YML016C, strain PPZ1, active compounds read low 1.01 | S. cerevisiae deletion strains, locus YML032C, strain rad52, active compounds read low 1.01 | S. cerevisiae deletion strains, locus YML120C, strain ndi1, active compounds read low 1 | S. cerevisiae deletion strains, locus YML124C, strain tub3, active compounds read low 1.02 | S. cerevisiae deletion strains, locus YMR058W, strain fet3, active compounds read low 1.04 | S. cerevisiae deletion strains, locus YMR078C, strain ctf18, active compounds read low 1.01 | S. cerevisiae deletion strains, locus YMR125W, strain sto1, active compounds read low 1.01 | S. cerevisiae deletion strains, locus YMR129W, active compounds read low 1.02 | S. cerevisiae deletion strains, locus YMR205C, strain PFK2, active compounds read low 1.04 | S. cerevisiae deletion strains, locus YMR223W, strain ubp8, active compounds read low 1.01 | S. cerevisiae deletion strains, locus YMR231W, strain pep5, active compounds read low 1.02 | S. cerevisiae deletion strains, locus YMR263W, strain SAP30, active compounds read low 1.01 | S. cerevisiae deletion strains, locus YMR307W, strain GAS1, active compounds read low 1.07 | S. cerevisiae deletion strains, locus YNL067W, strain RPL9B, active compounds read low 1.01 | S. cerevisiae deletion strains, locus YNL071W, strain lat1, active compounds read low 1.03 | S. cerevisiae deletion strains, locus YNL128W, strain TEP1, active compounds read low 1.03 | S. cerevisiae deletion strains, locus YNL153C, strain GIM3, active compounds read low 1.01 | S. cerevisiae deletion strains, locus YNL175C, strain NOP13, active compounds read low 0.985 | S. cerevisiae deletion strains, locus YNL183C, strain NPR1, active compounds read low 0.938 | S. cerevisiae deletion strains, locus YNL197C, strain WHI3, active compounds read low 0.982 | S. cerevisiae deletion strains, locus YNL209W, strain ssb2, active compounds read low 1.02 | S. cerevisiae deletion strains, locus YNL224C, strain SQS1, active compounds read low 1.01 | S. cerevisiae deletion strains, locus YNL233W, strain BNI4, active compounds read low 1.01 | S. cerevisiae deletion strains, locus YNL248C, strain rpa49, active compounds read low 1.03 | S. cerevisiae deletion strains, locus YNL250W, strain rad50, active compounds read low 1.01 | S. cerevisiae deletion strains, locus YNL271C, strain bni1, active compounds read low 1.01 | S. cerevisiae deletion strains, locus YNL298W, strain CLA4, active compounds read low 1.02 | S. cerevisiae deletion strains, locus YNL307C, strain MCK1, active compounds read low 1.03 | S. cerevisiae deletion strains, locus YNL322C, strain KRE1 (second series), active compounds read low 1.02 | S. cerevisiae deletion strains, locus YNL322C, strain KRE1, active compounds read low 1.01 | S. cerevisiae deletion strains, locus YNR049C, strain mso1, active compounds read low 1 | S. cerevisiae deletion strains, locus YNR052C, strain pop2, active compounds read low 1.03 | S. cerevisiae deletion strains, locus YOL006C, strain TOP1, active compounds read low 1.05 | S. cerevisiae deletion strains, locus YOL012C, strain htz1 0.832 | S. cerevisiae deletion strains, locus YOL147C, strain pex11, active compounds read low 1.04 | S. cerevisiae deletion strains, locus YOR001W, strain rrp6, active compounds read low 1.02 | S. cerevisiae deletion strains, locus YOR061W, strain CKA2, active compounds read low 1.01 | S. cerevisiae deletion strains, locus YOR069W, strain VPS5, active compounds read low 1.01 | S. cerevisiae deletion strains, locus YOR070C, strain gyp1, active compounds read low 1.02 | S. cerevisiae deletion strains, locus YOR080W, strain dia2, active compounds read low 1.01 | S. cerevisiae deletion strains, locus YOR083W, strain WHI5 (second series), active compounds read low 0.986 | S. cerevisiae deletion strains, locus YOR083W, strain WHI5, active compounds read low 0.967 | S. cerevisiae deletion strains, locus YOR106W, strain vam3, active compounds read low 1.02 | S. cerevisiae deletion strains, locus YOR136W, strain idh2, active compounds read low 1.01 | S. cerevisiae deletion strains, locus YOR144C, strain elg1, active compounds read low 1.02 | S. cerevisiae deletion strains, locus YOR184W, strain ser1, active compounds read low 1.01 | S. cerevisiae deletion strains, locus YOR231W, strain MKK1, active compounds read low 0.983 | S. cerevisiae deletion strains, locus YOR265W, strain rbl2, active compounds read low 1.01 | S. cerevisiae deletion strains, locus YOR270C, strain vph1, active compounds read low 1.06 | S. cerevisiae deletion strains, locus YOR290C, strain snf2, active compounds read low 1.02 | S. cerevisiae deletion strains, locus YOR316C, strain cot1, active compounds read low 1.02 | S. cerevisiae deletion strains, locus YPL051W, strain arl3, active compounds read low 1.01 | S. cerevisiae deletion strains, locus YPL055C, strain LGE1, active compounds read low 1.01 | S. cerevisiae deletion strains, locus YPL078C, strain atp4, active compounds read low 1.02 | S. cerevisiae deletion strains, locus YPL106C, strain sse1, active compounds read low 1.03 | S. cerevisiae deletion strains, locus YPL240C, strain hsp82, active compounds read low 1 | S. cerevisiae deletion strains, locus YPL241C, strain CIN2, active compounds read low 1.01 and 0.991 | S. cerevisiae deletion strains, locus YPL256C, strain CLN2, active compounds read low 0.978 | S. cerevisiae deletion strains, locus YPR119W, strain clb2, active compounds read low 1.01 | S. cerevisiae deletion strains, locus YPR141C, strain kar3, active compounds read low 1.02 | S. cerevisiae deletion strains, locus YPR163C, strain tif3, active compounds read low 1.03 | S. cerevisiae deletion strains, locus YPR167C, strain met16, active compounds read low 1.02 | S. cerevisiae deletion strains, strain wtn01, active compounds read low 1.01 | S. cerevisiae strains, strain wild type, active compounds read low 1.01
